The results in this text go back to ChEMBL document CHEMBL1961873, “Compounds: GSK PKIS; Assays: Nanosyn kinase panel” (2012).

In experiment [1] the test system is Tyrosine-protein kinase ABL1 (Homo sapiens), P00519 [T315I]. The following applies: at 1 µM.
The test system of experiment [2] is Tyrosine-protein kinase ABL1 (Homo sapiens), P00519 [Y253F]. Conditions: at 0.1 µM.
Experiment [3] has the same test system. Conditions: at 1 µM.
Experiment [4] concerns the target Tyrosine-protein kinase ABL1 (Homo sapiens) (UniProt P00519). The following applies: at 0.1 µM.
Experiment [5] shares this target. Conditions: at 1 µM.
For experiment [6], the target named is ALK tyrosine kinase receptor (Homo sapiens) (UniProt Q9UM73). The following applies: at 0.1 µM.
Experiment [7] shares this target. Conditions: at 1 µM.
For experiment [8], the target named is Tyrosine-protein kinase ABL2 (Homo sapiens) (UniProt P42684). The following applies: at 0.1 µM.
The target is the same in experiment [9]. The following applies: at 1 µM.
The target of experiment [10] is Tyrosine-protein kinase receptor UFO (Homo sapiens) (UniProt P30530). Conditions: at 0.1 µM.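 Further: values are mean percent inhibition of AXL from the GSK PKIS screen.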
Sequence of Tyrosine-protein kinase receptor UFO (Homo sapiens) (P30530 whole entry): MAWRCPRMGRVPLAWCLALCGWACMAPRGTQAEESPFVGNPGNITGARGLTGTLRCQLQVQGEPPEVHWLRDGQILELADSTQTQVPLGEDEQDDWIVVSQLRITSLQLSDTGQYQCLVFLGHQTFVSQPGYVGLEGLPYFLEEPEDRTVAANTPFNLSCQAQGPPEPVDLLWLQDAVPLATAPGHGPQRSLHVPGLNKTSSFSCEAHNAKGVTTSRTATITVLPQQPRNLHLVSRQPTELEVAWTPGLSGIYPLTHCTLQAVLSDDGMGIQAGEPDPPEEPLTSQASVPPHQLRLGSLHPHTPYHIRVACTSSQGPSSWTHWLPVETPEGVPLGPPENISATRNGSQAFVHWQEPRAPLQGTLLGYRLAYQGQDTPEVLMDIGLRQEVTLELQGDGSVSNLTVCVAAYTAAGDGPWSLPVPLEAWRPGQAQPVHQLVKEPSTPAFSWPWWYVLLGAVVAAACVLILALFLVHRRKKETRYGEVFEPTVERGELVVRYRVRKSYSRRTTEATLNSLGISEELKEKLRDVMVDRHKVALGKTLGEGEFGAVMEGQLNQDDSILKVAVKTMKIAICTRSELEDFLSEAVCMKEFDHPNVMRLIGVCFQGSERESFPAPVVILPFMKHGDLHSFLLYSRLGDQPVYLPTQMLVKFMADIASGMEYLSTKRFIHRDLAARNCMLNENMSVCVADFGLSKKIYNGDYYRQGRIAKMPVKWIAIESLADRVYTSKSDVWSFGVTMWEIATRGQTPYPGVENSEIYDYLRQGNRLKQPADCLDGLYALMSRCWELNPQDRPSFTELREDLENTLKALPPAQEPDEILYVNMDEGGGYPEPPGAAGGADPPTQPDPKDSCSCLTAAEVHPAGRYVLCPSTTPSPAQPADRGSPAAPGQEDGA

Sequence of Tyrosine-protein kinase ABL2 (Homo sapiens) (P42684 whole entry): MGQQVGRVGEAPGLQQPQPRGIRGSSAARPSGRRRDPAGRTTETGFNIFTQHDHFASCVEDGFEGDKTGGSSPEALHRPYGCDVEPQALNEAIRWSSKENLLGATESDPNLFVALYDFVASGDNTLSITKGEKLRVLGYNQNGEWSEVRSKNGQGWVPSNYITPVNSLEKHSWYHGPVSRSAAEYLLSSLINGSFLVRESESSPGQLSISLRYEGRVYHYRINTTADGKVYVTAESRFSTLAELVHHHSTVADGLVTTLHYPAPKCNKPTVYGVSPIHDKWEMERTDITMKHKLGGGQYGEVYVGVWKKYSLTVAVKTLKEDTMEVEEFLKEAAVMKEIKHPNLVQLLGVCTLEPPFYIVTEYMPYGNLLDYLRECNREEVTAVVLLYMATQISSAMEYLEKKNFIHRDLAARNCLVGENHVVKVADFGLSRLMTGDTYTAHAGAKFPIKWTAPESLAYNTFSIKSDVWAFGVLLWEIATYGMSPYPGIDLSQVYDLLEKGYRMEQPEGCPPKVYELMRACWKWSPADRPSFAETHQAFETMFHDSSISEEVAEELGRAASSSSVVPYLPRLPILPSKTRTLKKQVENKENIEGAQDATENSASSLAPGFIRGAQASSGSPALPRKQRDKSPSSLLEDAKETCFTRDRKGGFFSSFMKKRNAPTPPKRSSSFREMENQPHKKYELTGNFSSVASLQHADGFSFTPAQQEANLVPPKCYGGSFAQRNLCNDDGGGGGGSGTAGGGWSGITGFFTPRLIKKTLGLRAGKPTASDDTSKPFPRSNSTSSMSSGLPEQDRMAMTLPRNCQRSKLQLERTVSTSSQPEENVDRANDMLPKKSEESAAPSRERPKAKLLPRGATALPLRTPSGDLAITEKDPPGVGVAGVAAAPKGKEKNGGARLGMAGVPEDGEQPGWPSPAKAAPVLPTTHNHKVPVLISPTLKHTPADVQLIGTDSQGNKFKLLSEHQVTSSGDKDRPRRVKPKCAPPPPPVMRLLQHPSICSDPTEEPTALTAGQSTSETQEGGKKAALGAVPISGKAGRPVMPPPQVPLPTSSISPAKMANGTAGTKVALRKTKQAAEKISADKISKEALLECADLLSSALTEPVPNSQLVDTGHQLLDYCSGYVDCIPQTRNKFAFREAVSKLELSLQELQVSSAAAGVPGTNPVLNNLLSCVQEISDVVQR
Sequence of ALK tyrosine kinase receptor (Homo sapiens) (Q9UM73 19-1620 limits assumed): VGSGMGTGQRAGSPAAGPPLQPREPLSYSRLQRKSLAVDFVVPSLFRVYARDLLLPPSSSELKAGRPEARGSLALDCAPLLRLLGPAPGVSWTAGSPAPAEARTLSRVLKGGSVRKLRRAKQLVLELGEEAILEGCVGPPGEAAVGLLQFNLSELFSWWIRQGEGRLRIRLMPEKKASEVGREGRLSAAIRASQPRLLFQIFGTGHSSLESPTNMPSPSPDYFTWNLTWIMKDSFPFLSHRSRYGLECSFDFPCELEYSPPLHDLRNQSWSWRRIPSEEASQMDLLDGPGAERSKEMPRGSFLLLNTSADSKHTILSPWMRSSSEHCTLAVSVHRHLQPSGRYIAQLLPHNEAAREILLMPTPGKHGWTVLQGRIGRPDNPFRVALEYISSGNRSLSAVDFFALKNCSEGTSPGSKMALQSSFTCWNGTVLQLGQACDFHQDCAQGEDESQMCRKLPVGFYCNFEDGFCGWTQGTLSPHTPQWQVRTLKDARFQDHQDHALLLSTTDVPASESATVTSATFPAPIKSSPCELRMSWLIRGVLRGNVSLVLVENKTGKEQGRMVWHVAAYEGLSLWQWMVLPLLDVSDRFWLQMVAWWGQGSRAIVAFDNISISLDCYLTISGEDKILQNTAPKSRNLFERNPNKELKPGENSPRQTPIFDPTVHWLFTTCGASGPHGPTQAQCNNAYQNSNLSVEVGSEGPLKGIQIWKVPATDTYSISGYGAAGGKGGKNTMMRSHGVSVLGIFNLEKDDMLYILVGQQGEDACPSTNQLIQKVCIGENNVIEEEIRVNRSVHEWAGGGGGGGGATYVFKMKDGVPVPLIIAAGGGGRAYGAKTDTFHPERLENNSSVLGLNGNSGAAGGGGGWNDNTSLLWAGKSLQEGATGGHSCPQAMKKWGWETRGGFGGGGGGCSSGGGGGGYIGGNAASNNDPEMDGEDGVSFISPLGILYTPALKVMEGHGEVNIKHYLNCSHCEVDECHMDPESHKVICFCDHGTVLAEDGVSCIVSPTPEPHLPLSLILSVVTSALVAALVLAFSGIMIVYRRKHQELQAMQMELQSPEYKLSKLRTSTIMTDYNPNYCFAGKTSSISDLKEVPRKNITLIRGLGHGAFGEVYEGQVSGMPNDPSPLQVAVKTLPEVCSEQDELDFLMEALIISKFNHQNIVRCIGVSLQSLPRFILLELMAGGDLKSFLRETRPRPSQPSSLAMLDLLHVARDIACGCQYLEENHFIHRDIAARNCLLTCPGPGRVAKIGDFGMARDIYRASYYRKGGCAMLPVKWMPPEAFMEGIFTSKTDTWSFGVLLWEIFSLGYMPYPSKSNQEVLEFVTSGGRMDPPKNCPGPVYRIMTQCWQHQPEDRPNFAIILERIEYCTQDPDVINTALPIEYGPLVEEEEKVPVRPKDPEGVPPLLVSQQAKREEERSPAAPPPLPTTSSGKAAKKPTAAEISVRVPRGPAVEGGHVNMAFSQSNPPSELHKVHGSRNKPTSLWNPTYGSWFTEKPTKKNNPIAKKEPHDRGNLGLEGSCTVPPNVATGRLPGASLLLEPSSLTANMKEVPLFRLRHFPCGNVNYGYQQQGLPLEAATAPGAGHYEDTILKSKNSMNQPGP

Broadly, the inhibition is the change of the read-out against control, counted positive when it falls. For the compound `COc1ccc2ncn(-c3cc(O[C@H](C)c4ccccc4Cl)c(C(N)=O)s3)c2c1`, the inhibition was 3.67% in experiment [1]; 2.13% in experiment [2]; 4.15% in experiment [3]; -0.74% in experiment [4]; 0.5% in experiment [5]; -1.6% in [6]. Besides, the inhibition in experiment [7] was 0.59%; in experiment [8], -1.99%; in experiment [9], -0.05%; in [10] it was -9.61%.
Turning to `CCc1ccc(Oc2nccc(-c3c(-c4ccc(F)cc4)ncn3C3CCNCC3)n2)cc1`, the inhibition in experiment [1] stood at 3.78%; in experiment [2], 1.61%; in [3] it was 2.53%; in [4], 5.79%; in [5], 6.61%; in experiment [6], 1.79%. Further, the inhibition in experiment [7] was 2.02%; in [8], 2.69%; in experiment [9] it was 5.01%; in experiment [10] it was -2.27%.
With `COc1ccc2cc(-c3c(-c4ccncc4)nc(-c4ccc(S(C)(=O)=O)cc4C)n3C)ccc2c1`, the inhibition in experiment [1] worked out at 42.6%; in experiment [2], 4.62%; in [3], 18%; in experiment [4] it was 2.92%; in [5], 13.5%; in [6], 2.91%. The inhibition in experiment [7] was 6.27%; in experiment [8] it was 2.97%; in experiment [9] it was 11.7%; in experiment [10], -5.68%.
As for `NC(=O)c1ccc(Oc2nccc(-c3c(-c4ccc(F)cc4)ncn3C3CCNCC3)n2)cc1`, the inhibition in [1] is 2.27%; in experiment [2], 3.97%; in [3], 3.32%; in experiment [4], 4.17%; in [5] it was 2.89%; in [6], 4.85%. Besides, the inhibition in [7] was 4.45%; in experiment [8] it was 2.35%; in experiment [9], 3.64%; in experiment [10], -7.67%.
As for `O=C(Nc1n[nH]c2nc(-c3ccc(O)cc3)c(Br)cc12)C1CC1`, the inhibition in experiment [1] amounted to 87.7%; in experiment [2], 22.1%; in [3], 67.1%; in experiment [4] it was 22.8%; in experiment [5], 72.6%; in experiment [6], 23.9%. Also, the inhibition is 72.3% in experiment [7], 7.68% in [8], 25.7% in experiment [9] and -7.6% in [10].
In the case of `O=C(NCC1CC1)c1ccc(-c2cccc(C(=O)NC3CC3)c2)cc1`, the inhibition in [1] was 1.69%; in experiment [2] it was 2.82%; in experiment [3], 3.7%; in experiment [4], 3.84%; in [5], 8.82%; in experiment [6], 1.84%. The inhibition is 3.12% in [7], 3.93% in [8], 5.95% in experiment [9] and -3.58% in experiment [10].
Regarding `NCc1ccc(-n2c(-c3nonc3N)nc3cnccc32)cc1`, the inhibition in experiment [1] is 0.9%; in experiment [2], 4.15%; in experiment [3] it was 2.66%; in experiment [4], 4.78%; in experiment [5], 3.54%; in [6], 6.31%. The inhibition was 17.3% in experiment [7], 4.87% in experiment [8], 6.75% in experiment [9] and -7.21% in experiment [10].
`CN(C)CCOc1ccc(-c2cc(-c3ccc4c(c3)CCC4=NO)c(-c3ccncc3)o2)cc1`: the inhibition in experiment [1] was 19.4%; in [2], 2.44%; in [3], 22.1%; in [4], 2.01%; in [5], 20.3%; in experiment [6] it was -1.95%. The inhibition in [7] is -0.08%; in experiment [8], 2.43%; in experiment [9] it was 18.6%; in [10], 1.32%.
Turning to `CCc1cccc(CC)c1/C=C/c1cncc(C(=O)NC)c1`, the inhibition in [1] was 4.76%; in [2] it was 5.29%; in experiment [3], 22.2%; in experiment [4], 8.06%; in [5], 45.9%; in experiment [6] it was 2.66%. In addition, the inhibition was 4.03% in [7], 5.58% in [8], 12.9% in experiment [9] and -2.3% in experiment [10].
Consider `CNC(=O)c1cncc(/C=C/c2c(C)cccc2C)c1`, for which the inhibition in experiment [1] is 2.52%; in experiment [2] it was 21.9%; in experiment [3], 70.3%; in experiment [4], 6.54%; in [5], 57.3%; in experiment [6], -3.56%. The inhibition in experiment [7] is -1.77%; in experiment [8], 7.09%; in [9], 51.3%; in experiment [10], -0.01%.
Regarding `NS(=O)(=O)c1ccc(N/N=C2\C(=O)Nc3ccc(-c4cnco4)cc32)cc1`, the inhibition is 19.9% in experiment [1]; 3.03% in [2]; 13.4% in [3]; -0.39% in experiment [4]; 9.41% in [5]; -3.07% in experiment [6]. Further, the inhibition in experiment [7] was -0.11%; in experiment [8], -0.55%; in [9], 9.88%; in [10], -3.81%.
Consider `CN(C)CCCNc1nccc(-c2c(-c3ccc(F)cc3)nn3cc(C(F)(F)F)ccc23)n1`, for which the inhibition was 2.66% in experiment [1]; 3.93% in experiment [2]; 6.04% in [3]; 2.04% in [4]; 11.2% in [5]; -2.64% in experiment [6]. In addition, the inhibition in experiment [7] is -0.07%; in experiment [8] it was 2.2%; in [9] it was 6.34%; in [10], -2.11%.
Consider `COc1ccc(C2=C(N3CCc4ccccc43)C(=O)NC2=O)cc1`, for which the inhibition turned out to be 6.11% in experiment [1]; 5.42% in experiment [2]; 3.01% in experiment [3]; 5.83% in [4]; 9.91% in [5]; 1.29% in experiment [6]. Besides, the inhibition in experiment [7] was 5.62%; in [8] it was 6.76%; in experiment [9] it was 12.3%; in experiment [10] it was -5.65%.
With `Nc1nccc(-c2c(-c3ccc(F)cc3)ncn2C2CCC(O)CC2)n1` (stereo not given), the inhibition in experiment [1] was 42.7%; in [2], 1.83%; in experiment [3] it was 24.4%; in [4], 1.2%; in experiment [5] it was 36.8%; in experiment [6] it was -2.24%. Also, the inhibition is 2.88% in experiment [7], 0.37% in experiment [8], 30.3% in [9] and 2.47% in experiment [10].
Take `O=C1NC(=O)C(c2cccc(Cl)c2)=C1Nc1ccc(Cl)c(C(=O)O)c1`: the inhibition in experiment [1] is 4.06%; in experiment [2], 1.35%; in [3] it was 3.2%; in [4], 3.49%; in experiment [5], 5.5%; in experiment [6] it was 1.24%. In addition, the inhibition in experiment [7] was 3.05%; in experiment [8] it was 3.74%; in experiment [9], -0.4%; in experiment [10], -4.48%.
For `C[C@@H](Oc1cc(-n2cnc3ccc(OC4CCN(C)CC4)cc32)sc1C(N)=O)c1ccccc1Cl`, the inhibition in [1] is 7.51%; in experiment [2], 3.29%; in [3] it was 13.1%; in experiment [4], 0.35%; in experiment [5], 7.3%; in experiment [6], -0.85%. For the same compound, the inhibition in [7] was 5.48%; in experiment [8], -1.57%; in experiment [9], 2.18%; in experiment [10] it was -8.27%.
`COc1cc(N2CCN(C(C)C)CC2)ccc1Nc1nc(Nc2ccc(F)cc2C(=O)NC[C@@H](O)CO)c2cc[nH]c2n1`: the inhibition in experiment [1] is 6.94%; in experiment [2], 4.03%; in experiment [3], 6.49%; in experiment [4] it was -1.73%; in [5], 0.53%; in experiment [6] it was 82.6%. Besides, the inhibition was 69.5% in experiment [7], -1.39% in [8], 1.38% in experiment [9] and -4.74% in experiment [10].
